Measured values: PubChem BioAssay (NCI)
This is part of a sample that, as a whole, favours compounds with a hit. Of some 83,000 tested, about 20% had one in any assay.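 A percent growth of 40 corresponds to 60% growth inhibition; 0 means no net growth; -100 means all cells died. Active threshold: below 10.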 Activity calls are given as the source filed them.

Columns and labels:
Assay in all cases: NCI-60 one-dose screen, 48 h (100 = growth as untreated, 0 = no growth, -100 = all killed)
Settings in all cases: 10 µM unless noted
NCI-H23 lung = system: NCI-H23 lung
NCI-H226 lung = system: NCI-H226 lung
HOP-62 NSCLC = system: HOP-62 NSCLC
HOP-92 NSCLC = system: HOP-92 NSCLC
NCI-H522 lung = system: NCI-H522 lung
A549/ATCC NSCLC = system: A549/ATCC NSCLC
786-0 renal = system: 786-0 renal
COLO 205 colon = system: COLO 205 colon
DU-145 prostate = system: DU-145 prostate
K-562 leukemia = system: K-562 leukemia
MALME-3M melanoma = system: MALME-3M melanoma
MDA-MB-231 breast = system: MDA-MB-231 breast
RXF 393 renal = system: RXF 393 renal
SF-268 CNS = system: SF-268 CNS
SF-295 CNS = system: SF-295 CNS
SF-539 CNS = system: SF-539 CNS
UACC-257 melanoma = system: UACC-257 melanoma
M14 melanoma = system: M14 melanoma
NCI-H460 lung = system: NCI-H460 lung

Measured: growth

COc1c(B(O)O)cc(F)cc1-c1nc2c(F)cc3[nH]ncc3c2c2c1CCCC2
inactive: HOP-62 NSCLC 16.8% | HOP-92 NSCLC 17.2% | 786-0 renal 29.2% | DU-145 prostate 14.6% | K-562 leukemia 38.8% | MALME-3M melanoma 50.9% | SF-268 CNS 30.3% | SF-295 CNS 15.2% | UACC-257 melanoma 40% | M14 melanoma 38.2%
active: NCI-H23 lung 5.45% | NCI-H226 lung 4.1% | NCI-H522 lung 5.36% | A549/ATCC NSCLC 2.51% | COLO 205 colon -16% | MDA-MB-231 breast 3.96% | RXF 393 renal -45.4% | SF-539 CNS -44%

COc1ccc2c(c1)N=c1c-2cc2c(O)[nH]c(=S)n2c1=O
active: NCI-H522 lung -9.92% | SF-539 CNS -7.78%
inactive: NCI-H23 lung 43.1% | NCI-H226 lung 46.1% | HOP-62 NSCLC 36.6% | NCI-H460 lung 83.1% | HOP-92 NSCLC 71.3% | A549/ATCC NSCLC 65.8% | 786-0 renal 35.3% | COLO 205 colon 30.7% | DU-145 prostate 50.8% | K-562 leukemia 19.7% | MALME-3M melanoma 54.8% | MDA-MB-231 breast 42.1% | RXF 393 renal 11.4% | SF-268 CNS 84.4% | SF-295 CNS 26.1% | UACC-257 melanoma 53.4% | M14 melanoma 40%

O=c1[nH]c2ccccc2cc1CSc1ccccc1Nc1nccc(-c2ccc3c(c2)OCO3)n1
inactive: NCI-H23 lung 85.5% | NCI-H226 lung 49.7% | HOP-62 NSCLC 40.6% | NCI-H460 lung 76.7% | HOP-92 NSCLC 71.7% | NCI-H522 lung 34.8% | A549/ATCC NSCLC 82.4% | 786-0 renal 64.7% | COLO 205 colon 84.9% | DU-145 prostate 85.1% | K-562 leukemia 87.6% | MALME-3M melanoma 80.2% | MDA-MB-231 breast 85.4% | RXF 393 renal 81.5% | SF-268 CNS 63.2% | SF-295 CNS 75.3% | SF-539 CNS 63.9% | UACC-257 melanoma 94.4% | M14 melanoma 89.3%

COc1ccc(-c2cc(C(=O)N=Nc3c(O)[nH]c4ccc(Cl)cc34)c3ccccc3n2)cc1OC
inactive: NCI-H23 lung 92.2% | NCI-H226 lung 89.5% | HOP-62 NSCLC 123% | NCI-H460 lung 111% | HOP-92 NSCLC 121% | NCI-H522 lung 106% | A549/ATCC NSCLC 111% | 786-0 renal 106% | COLO 205 colon 125% | DU-145 prostate 126% | K-562 leukemia 109% | MALME-3M melanoma 105% | MDA-MB-231 breast 90.9% | RXF 393 renal 104% | SF-268 CNS 118% | SF-295 CNS 101% | SF-539 CNS 101% | UACC-257 melanoma 115% | M14 melanoma 89.2%

COc1sc(/C=N/NC(=O)c2[nH]c3ccc(Br)cc3c2-c2ccccc2)cc1Cl
active: NCI-H23 lung -41.9% | NCI-H226 lung -17.8% | HOP-62 NSCLC -27% | HOP-92 NSCLC -7.87% | NCI-H522 lung -39% | A549/ATCC NSCLC -20.2% | 786-0 renal -49.8% | COLO 205 colon -60.9% | DU-145 prostate -63.2% | K-562 leukemia 9.98% | MDA-MB-231 breast -68% | RXF 393 renal -25.7% | SF-268 CNS -17.2% | SF-295 CNS -40.6% | SF-539 CNS -85.3% | M14 melanoma -3.6%
inactive: MALME-3M melanoma 18.1% | UACC-257 melanoma 29%

Cc1ccc(-c2cc(-c3ccccc3)[nH]c(=O)c2C#N)cc1
inactive: NCI-H23 lung 96.4% | NCI-H226 lung 86.8% | HOP-62 NSCLC 85.3% | NCI-H460 lung 90.8% | HOP-92 NSCLC 45.7% | NCI-H522 lung 74.9% | A549/ATCC NSCLC 77.3% | 786-0 renal 88.4% | COLO 205 colon 124% | DU-145 prostate 97.3% | K-562 leukemia 74.4% | MALME-3M melanoma 106% | MDA-MB-231 breast 83.8% | RXF 393 renal 101% | SF-268 CNS 92.9% | SF-295 CNS 90.4% | SF-539 CNS 81.9% | UACC-257 melanoma 101% | M14 melanoma 111%

O=C(CSc1nnc(-c2ccc(-c3nc4ccccc4[nH]3)cc2)o1)Nc1ccc(Cl)cc1
active: NCI-H23 lung -6.9% | HOP-62 NSCLC 0.484% | NCI-H460 lung -65.4% | HOP-92 NSCLC -5.87% | NCI-H522 lung 0.5% | A549/ATCC NSCLC 1.88% | 786-0 renal -37.8% | MDA-MB-231 breast -24.9% | RXF 393 renal -61.7% | SF-539 CNS -94.2% | M14 melanoma -0.25%
inactive: NCI-H226 lung 40.3% | COLO 205 colon 61.7% | DU-145 prostate 13.1% | K-562 leukemia 10.7% | MALME-3M melanoma 29.1% | SF-268 CNS 38.5% | SF-295 CNS 39% | UACC-257 melanoma 48.9%

O=C(N/N=C/c1ccc(B(O)O)s1)c1[nH]c2ccc(Br)cc2c1-c1ccccc1
active: NCI-H23 lung -94.9% | NCI-H226 lung -45.2% | HOP-62 NSCLC -69.8% | NCI-H460 lung -76% | HOP-92 NSCLC -60.2% | NCI-H522 lung -83% | A549/ATCC NSCLC -62.8% | 786-0 renal -66.2% | COLO 205 colon -81.8% | DU-145 prostate -56.4% | K-562 leukemia 2.64% | MALME-3M melanoma -96.2% | MDA-MB-231 breast -88.1% | RXF 393 renal -94.3% | SF-268 CNS -37.2% | SF-295 CNS -98.1% | SF-539 CNS -98.8% | UACC-257 melanoma -77.4% | M14 melanoma -67.4%

Cc1nc(Nc2ccccn2)sc1C1=NNC(c2ccccc2F)C1 (centres undefined)
active: NCI-H522 lung -18.9%
inactive: NCI-H23 lung 67.6% | NCI-H226 lung 78.9% | HOP-62 NSCLC 70.6% | HOP-92 NSCLC 62.4% | A549/ATCC NSCLC 59.2% | 786-0 renal 57.6% | COLO 205 colon 86% | DU-145 prostate 67.4% | K-562 leukemia 15.1% | MALME-3M melanoma 63.8% | MDA-MB-231 breast 47.5% | RXF 393 renal 87.5% | SF-268 CNS 78.2% | SF-295 CNS 39.6% | SF-539 CNS 32.4% | UACC-257 melanoma 83.2% | M14 melanoma 52.6%

Cc1ccc2nc(NC(=O)Nc3cccc(Cl)c3)sc2c1
inactive: NCI-H23 lung 93.8% | NCI-H226 lung 96.4% | HOP-62 NSCLC 111% | NCI-H460 lung 99.1% | HOP-92 NSCLC 119% | NCI-H522 lung 94% | A549/ATCC NSCLC 106% | 786-0 renal 107% | COLO 205 colon 117% | DU-145 prostate 118% | K-562 leukemia 90.3% | MALME-3M melanoma 93.5% | MDA-MB-231 breast 92% | RXF 393 renal 121% | SF-268 CNS 118% | SF-295 CNS 98.8% | SF-539 CNS 102% | UACC-257 melanoma 111% | M14 melanoma 97.6%

CCCn1c(NC(=O)c2cccc(C(N)=O)c2)nc2ccc(CN3CCCCC3)cc21
active: M14 melanoma -6.41%
inactive: NCI-H23 lung 89.8% | NCI-H226 lung 102% | HOP-62 NSCLC 105% | NCI-H460 lung 81.9% | HOP-92 NSCLC 84.4% | NCI-H522 lung 94.1% | A549/ATCC NSCLC 99.8% | 786-0 renal 12% | COLO 205 colon 97.4% | DU-145 prostate 87.1% | K-562 leukemia 85.8% | MALME-3M melanoma 92.4% | MDA-MB-231 breast 126% | RXF 393 renal 46.4% | SF-268 CNS 107% | SF-295 CNS 106% | SF-539 CNS 106% | UACC-257 melanoma 121%

COC(=O)c1cc(C(C)=O)n2c3ccccc3c3ccccc3c12
inactive: NCI-H23 lung 78.1% | NCI-H226 lung 61.3% | HOP-62 NSCLC 57.9% | NCI-H460 lung 110% | NCI-H522 lung 86.4% | A549/ATCC NSCLC 96.9% | 786-0 renal 36.6% | COLO 205 colon 108% | DU-145 prostate 67% | K-562 leukemia 85.9% | MALME-3M melanoma 84.6% | MDA-MB-231 breast 33.2% | RXF 393 renal 11.8% | SF-268 CNS 59.5% | SF-295 CNS 56% | SF-539 CNS 28.5% | UACC-257 melanoma 118% | M14 melanoma 72.1%
